Bioassay records as filed in PubChem BioAssay.
Mdm2 MdmX PPI: human Mdm2/MdmX binding inhibition; 330,000 compounds, 3% hits; inhibition, % at 8 µM; O15151+Q00987; SaOS-2 split-luciferase Mdm2/MdmX complementation, luminescence; AID 485346;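 active = inhibition of at least 50% at 8 µM in the primary screen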
Target sequence (O15151 whole entry, looked up): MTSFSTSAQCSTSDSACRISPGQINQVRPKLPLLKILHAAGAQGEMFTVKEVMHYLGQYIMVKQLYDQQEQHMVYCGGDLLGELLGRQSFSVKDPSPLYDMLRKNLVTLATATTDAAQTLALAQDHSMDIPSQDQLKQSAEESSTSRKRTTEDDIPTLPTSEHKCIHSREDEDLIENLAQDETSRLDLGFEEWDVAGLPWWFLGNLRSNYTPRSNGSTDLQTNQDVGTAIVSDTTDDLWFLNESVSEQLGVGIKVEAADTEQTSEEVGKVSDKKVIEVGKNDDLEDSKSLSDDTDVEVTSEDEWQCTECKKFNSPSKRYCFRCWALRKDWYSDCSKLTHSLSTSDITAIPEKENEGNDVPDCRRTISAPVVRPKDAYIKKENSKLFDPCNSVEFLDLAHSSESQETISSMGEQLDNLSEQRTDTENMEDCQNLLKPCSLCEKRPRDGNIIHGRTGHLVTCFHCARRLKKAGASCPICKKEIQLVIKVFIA
Target sequence (Q00987 whole entry, looked up): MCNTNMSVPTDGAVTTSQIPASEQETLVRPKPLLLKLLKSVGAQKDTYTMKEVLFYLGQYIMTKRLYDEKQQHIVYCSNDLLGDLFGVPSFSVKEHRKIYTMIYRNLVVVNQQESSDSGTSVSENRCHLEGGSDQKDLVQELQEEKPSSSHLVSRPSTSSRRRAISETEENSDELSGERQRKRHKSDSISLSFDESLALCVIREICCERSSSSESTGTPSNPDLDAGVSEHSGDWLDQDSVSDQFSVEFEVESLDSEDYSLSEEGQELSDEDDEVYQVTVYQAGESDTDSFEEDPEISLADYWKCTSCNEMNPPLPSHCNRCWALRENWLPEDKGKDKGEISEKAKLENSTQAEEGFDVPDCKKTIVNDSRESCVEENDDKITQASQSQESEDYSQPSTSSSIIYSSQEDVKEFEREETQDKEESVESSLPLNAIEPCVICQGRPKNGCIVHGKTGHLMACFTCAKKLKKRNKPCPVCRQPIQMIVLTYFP
CSC inhib: cancer stem cell inhibition; cancer stem cell-like cells viability, luminescence; inhibition, % at 7.5 µM; 300,000 compounds, 1.1% hits; AID 2717; in the data active = inhibition above about 75%; inconclusive = no clear call, values can overlap the other calls; tested in HMLE shEcad cells
697 NFkB inh: inhibitors of the PMA/ionomycin-induced NF-kB reporter in 697 B cells | 697 B-cell NF-kB luciferase reporter, 16 h | inhibition, % at 4 µM | 330,000 compounds, 0.33% hits; in the data active = inhibition above about 35%
Gli-Sufu antag: antagonists of Gli-Sufu signaling. inhibition, % at 5 µM. AID 588413. Sufu-KO-LIGHT fibroblasts, Gli luciferase reporter luminescence. 340,000 compounds, 0.74% hits;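 active = inhibition above about 55%, limit read from the data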;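 note: 0% = DMSO-treated cells and 100% = wells with medium but no cells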
Jurkat NFkB inh: lowers PMA/ionomycin-induced NF-kB signal in Jurkat cells; inhibition, % at 4 µM; PMA/ionomycin-induced NF-kB luciferase reporter, luminescence; 330,000 compounds, 0.53% hits; in the data active = inhibition above about 50%
aSyn 5UTR inh: MLPCN primary screen, SNCA 5' untranslated region; alpha-synuclein 5'UTR reporter, inhibitor activity; inhibition, % (tested at 7.5 µM); 300,000 compounds, 0.82% hits; AID 1813; in the data active = inhibition above about 60%; inconclusive = no clear call, values can overlap the other calls;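 note: H4 neuroglioblastoma cells stably carrying SNCA 5'UTR luciferase fusion; 0% = DMSO wells and 100% = positive control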
Mdm2 MdmX conf: human Mdm2/MdmX binding inhibition, confirmed; shares compounds with Mdm2 MdmX PPI; luminescent assay; inhibition, % at 8 µM; 10,000 compounds, 55% hits; AID 489028; in the data active = inhibition above about 40%
Full FLuc ctr: counter-screen for Mdm2/MdmX inhibitors: full-length luciferase; shares compounds with Mdm2 MdmX PPI; SaOS-2 full-length luciferase counterscreen, luminescence; inhibition, % at 8 µM; 6,200 compounds, 77% hits; AID 504607;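 active = mean inhibition at 8 µM reaching about 37%, which flags the compound as non-specific, limit read from the data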;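 note: p53-null SaOS-2 cells with luciferase driven by a doxycycline-inducible promoter; compound on cells about two nights before reading with doxycycline added after day one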
Numbers without * were called inactive; u = inconclusive; x = no result shown. Rows were chosen to be rich in hits. Some 4.5% of all compounds tested hit in one or more screens of this group.

SMILES	Mdm2 MdmX PPI	CSC inhib	697 NFkB inh	Gli-Sufu antag	Jurkat NFkB inh	aSyn 5UTR inh	Mdm2 MdmX conf	Full FLuc ctr
COc1ccc(OCC(O)Cn2c(=N)n(CCN3CCCCC3)c3ccccc32)cc1 (stereo not drawn)	52.5*	-9.4	-11.0	14.2	-7.3	x	40.9*	76.8*
O=C(N/C(=C\c1ccccc1)C(=O)N1CCN(CCO)CC1)c1ccccc1	-8.5	-27.9	11.2	-1.5	-3.0	-17.5	x	x
c1ccc(C2=Nn3c(nnc3-c3cccs3)SC2)cc1	3.7	-17.2	7.8	-2.5	10.0	23.2	x	x
CC(C)(C)n1nnnc1C(c1ccc(F)cc1)N(Cc1ccc(F)cc1)Cc1ccco1 (stereo not drawn)	61.2*	24.3	-4.4	18.1	9.2	21.3	33.9	x
CCN1C(=O)c2cccc3c(S(=O)(=O)N(C(C)=O)c4ccc(OC(C)=O)cc4)ccc1c23	61.1*	6.7	17.9	15.3	-10.8	x	1.4	x
CCOc1ccccc1NC(=O)C1CCCN(S(=O)(=O)c2ccc(-n3cnnn3)cc2)C1 (stereo not drawn)	22.5	-7.2	12.2	11.5	10.3	-0.6	x	x
O=C(N/N=C/c1cc(Br)cc(Br)c1O)c1cccc(N2CCCC2=O)c1	57.7*	10.9	18.2	21.7	-7.1	2.1	50.3*	26.3
Cc1ccc2nc(N(CCCN(C)C)C(=O)c3cc(-c4cccs4)nc4ccccc34)sc2c1	95.7*	103.3*	15.2	35.6	1.7	67.1*	46.1*	37.3*
COc1ccc(NS(=O)(=O)c2cc(NC(=O)c3cc(F)c(F)c(F)c3F)ccc2N2CCCC2)cc1	61.3*	42.9	32.9	-25.8	7.2	44.3	30.4	x
c1ccc(C2=Nn3c(nnc3-c3n[nH]c4c3CCC4)SC2)cc1	70.5*	-8.8	15.1	42.5	-34.2	21.2	51.4*	88.6*
CCOc1ccc(C2=Nn3c(nnc3-c3ccco3)SC2)cc1	36.3	1.6	20.3	2.5	-3.2	22.9	x	x
Cc1ccccc1NC(=O)c1cc(C(=O)c2cc(Cl)ccc2O)cn(-c2ccccc2C)c1=O	78.4*	9.1	-21.6	3.6	-19.6	2.4	70.6*	49.6*
COc1ccc(Nc2oc(COc3ccc(Cl)cc3)nc2C#N)cc1	61.4*	28.9	10.0	29.1	10.5	90.6*	43.8*	76.8*
CCCOc1ccc(C(=O)Nc2ccc3c(c2)OCO3)cc1	-107.6	57.7	-26.9	-58.4	-99.4	-95.1	x	x
Cn1c(=O)c(C(=O)NNC(=O)c2ccc(Br)cc2)c(O)c2ccccc21	53.7*	u	4.3	-20.4	0.7	18.0	30.5	x
CCOC(=O)c1cncc(C(=O)O)c1	-17.4	-0.6	6.3	-3.0	-2.5	-17.8	x	x
Cc1ccnc(NC(=O)CSc2nnc3c(n2)[nH]c2ccccc23)c1	55.1*	17.7	-27.6	x	-18.2	-21.8	56.0*	98.9*
CC(C)C(=O)NC(c1ccccc1)c1cc([N+](=O)[O-])c2cccnc2c1O (stereo not drawn)	81.2*	147.4*	-73.8	1.7	12.9	-14.3	71.8*	41.8*
O=C(NCC(=O)N1CC(O)CC1C(=O)N1CCCC1C(=O)OCc1ccccc1)OCc1ccccc1 (stereo not drawn)	12.3	-1.6	-3.2	-4.2	7.3	2.8	x	x
O=C(CSc1cccc[n+]1[O-])N1CCCCCC1	-8.4	-7.1	0.8	7.1	6.3	20.4	x	x
NC(=O)[C@H]1CC2(CC(c3cccc(NC(=O)CC(c4ccccc4)c4ccccc4)c3)=NO2)CN1C(=O)CC(c1ccccc1)c1ccccc1 (stereo partly drawn)	67.5*	13.2	-11.4	-1.8	7.8	26.7	51.8*	57.3*
CN(CCCN1CCCCC1)C(=O)c1cc(COc2ccc(F)cc2F)on1	25.0	0.8	-16.2	21.7	-7.6	-3.1	x	x
O=c1c2c3c(sc2ncn1/N=C/c1ccc([N+](=O)[O-])o1)CCCC3	57.6*	103.4*	-49.6	10.1	34.5	-89.4	43.2*	57.4*
O=C(Nc1nccs1)c1nc[nH]c1C(=O)NCc1ccccc1	50.7*	51.3	32.3	-1.4	21.9	x	0.4	x
COC(=O)[C@@]12CCCCN1[C@H](c1ccc(-c3ccc(Cl)c(Cl)c3)cc1)[C@H]1C(=O)N(C)C(=O)[C@H]12	66.9*	x	2.1	3.7	7.3	x	20.5	x
SMILES	Mdm2 MdmX PPI	CSC inhib	697 NFkB inh	Gli-Sufu antag	Jurkat NFkB inh	aSyn 5UTR inh	Mdm2 MdmX conf	Full FLuc ctr
CC(C)C(CCNCc1ccccn1)c1ccc(Cl)cc1 (stereo not drawn)	18.4	-2.1	-10.3	18.3	3.2	3.6	x	x
CCOc1ccc(-c2cnc(NCc3cccc4ccccc34)n2CCOC)cc1	88.2*	45.3	-11.1	43.8	0.6	24.2	25.4	x
CCN1CCN(CCNC(=O)c2ccc(/C=C3\Sc4ccccc4N(Cc4ccccc4F)C3=O)cc2)CC1	91.9*	20.2	6.1	5.8	-9.8	-19.3	51.5*	46.2*
COc1ccc(NC(=O)C2CC(=O)N/C(=N/NC(=O)c3ccc(Cl)cc3)S2)cc1 (stereo not drawn)	16.3	10.6	5.9	5.6	-11.6	1.4	x	x
Cc1cccc(CN2C(=O)/C(=C\c3ccc(C(=O)NCCCN4CCN(C)CC4)cc3)Oc3ccccc32)c1	100.3*	104.6*	-12.4	x	40.4	94.6*	56.5*	36.1*
COc1ccc(N2CCN(C(=O)CN(C)S(=O)(=O)c3cnc[nH]3)CC2)cc1	5.5	-3.6	-6.7	4.7	-25.4	6.5	x	x
COC(=O)c1ccc(COc2cccc3c2OC(C)(C)C3)cc1	1.8	-5.2	-24.2	5.5	3.0	-12.3	x	x
COc1ccc2[nH]c3c(c2c1)CCN1C(=O)C(CC(=O)NC(C)(C)C)C[C@H](C(=O)N2CCCCC2)[C@@]31C (stereo partly drawn)	23.1	x	17.2	0.2	x	x	x	x
Cc1ccc(-n2cc(CNCCc3cscn3)c(-c3ccc(F)cc3)n2)cc1	18.3	-8.2	-14.6	25.2	-4.1	-14.1	x	x
O=C(Nc1nc(-c2ccccn2)cs1)c1cccc(-n2cnnn2)c1	77.1*	31.8	-26.3	21.7	16.1	82.7*	68.9*	26.2
C=CCn1c(COc2ccccc2F)nnc1SCC(=O)Nc1cc2oc3ccccc3c2cc1OC	54.2*	27.3	11.5	-1.4	15.5	48.6	33.3	x
CC(C)C(CCNC1CCN(C)CC1)c1ccc(Cl)cc1 (stereo not drawn)	76.5*	x	21.9	9.3	43.4	-34.9	55.8*	54.2*
O=C(OCCN1CCN(C2=NS(=O)(=O)c3ccccc32)CC1)c1ccccc1F	-21.9	7.9	18.2	-3.6	0.0	10.6	x	x
C[C@H](NC(=O)N1CCn2c1nc1ccccc12)C(=O)NCCc1ccccc1	22.1	-22.1	6.0	1.8	0.7	10.8	x	x
COc1ccc(CCNCCN2CCOCC2)cc1	16.5	-1.3	10.7	2.1	4.4	-5.0	x	x
